Consider 35 compounds from PubChem BioAssay.

Active and inactive are the calls of the source.

The first assay can be described thus: HepG2 liver cancer cell viability effects, profiling panel, resazurin fluorescence, 24 h, PK04 Diversity Set (AID 1172). Further: test concentration not given here. Particulars: higher = more signal. A general note: The colour change of resazurin is a common sign of viable cells or microbes.
In turn, `O=C1C2C=CC(C(O)c3ccco3)N(Nc3ccccc3F)C2C(=O)N1c1ccccc1` (stereo not given) yielded a z-score of 0.162.
With `CC(C)(C)OC(=O)COc1cccc(C(=O)CCN2CCOCC2)c1`, the z-score was 0.454.
The same measure, in the same setting: the result for `CS(=O)(=O)CCOC(=O)C1=CC(CCCO)=CC(c2ccc(CN3CCCC3)cc2)N(Cc2sc3ccccc3c2Cl)C=C1C(=O)OCCS(C)(=O)=O` (stereo not given) reads -0.518; that for `COC(=O)[C@@]1(Cc2ccc(F)cc2)[C@H]2c3cc(C(=O)N(C)C)n(CCc4ccc(OC)c(Br)c4)c3C[C@H]2CN1C(=O)c1ccccc1`, -1.73; that for `COc1ccc([Si](C)(C)[C@@H]2[C@@H](CC(=O)N3Cc4ccccc4C[C@H]3CO)O[C@]3(C(=O)N(Cc4ccc(N5C(=O)c6cccc7cccc5c67)cc4)c4ccccc43)[C@H]2C)cc1`, -0.542.

The nature of a further assay: basal S. cerevisiae growth modulation, no modifier, primary screen, OD600, strain BY4716, 24 h, basal condition (AID 1173). Particulars: OD600, 24 h, higher = more signal, called active from +8 up or from −8 down.
For `COc1cc2c(cc1O)C(C1CC1)N(Cc1cccc(OC(F)(F)F)c1)CC2` (stereo not given), the z-score was -5.59 (inactive).
Still for that read-out and setting: the value for `C=CC[C@]1(C(=O)N2CCOCC2)COC(c2ccc(OCCCO)cc2)=N1` was -1.37 (inactive); that for `C=CC[C@]1(C(=O)N2CCCCC2)N=C(c2ccc(OCCCO)cc2)O[C@H]1c1ccccc1CN=[N+]=[N-]` was -1.03 (inactive).
In the case of `COc1ccc(CCNC(=O)[C@@]2(Sc3ccc(C)cc3)CC(=O)N(Cc3ccccc3C(F)(F)F)[C@@H]2c2ccc(CO)cc2I)cc1`, the z-score was -5.78 (inactive).
In the case of `O=C1N(CCS(=O)(=O)c2ccccc2)c2ccccc2[C@H]2OC(c3ccc(OCCCO)cc3)=N[C@@]12Cc1ccccc1`, the z-score is -0.148 (inactive).
As for `CCCCC[C@H]1OC[C@@]23C=C(Br)[C@@H](CC12)[C@@]1(CO1)C3=O` (stereo not given in full), the z-score was -8.43 (active).
The same measure, in the same setting: the result for `COC(=O)[C@@]1(Cc2ccc(OC)cc2)[C@H]2c3cc(C(=O)N(C)C)n(Cc4ccc(OC(F)(F)F)cc4)c3C[C@H]2CN1C(=O)c1ccccc1` reads 0.633 (inactive); that for `CCC#CCN(Cc1ccccc1Br)[C@H](/C=C/C1CC1)[C@@H](O)Cc1ccccc1`, -3.06 (inactive).
Regarding `CC[C@@H]1O[Si](C(C)C)(C(C)C)c2c1cc(-c1cc(C)c(OC)c(C)c1)nc2-c1ccc(Oc2ccccc2)cc1`, the z-score is -0.122 (inactive).
Turning to `CCCNC(=O)[C@@]1(C)c2ccccc2C(=O)N(c2ccc(C)cn2)[C@H]1c1ccc(CO)cc1`, the z-score is -0.397 (inactive).
Turning to `[N-]=[N+]=Nc1ccccc1[C@@H]1OC(c2ccc(OCCCO)cc2)=N[C@]1(Cc1ccccc1)C(=O)N1CCCCC1`, the z-score is -0.592 (inactive).
For the compound `COc1ccc([Si](C)(C)[C@@H]2[C@@H](CCO)O[C@]3(C(=O)N(Cc4ccccc4)c4ccc(N5C(=O)c6cccc7cccc5c67)cc43)[C@H]2C)cc1`, the z-score is 0.282 (inactive).
For `COc1cccc(C)c1NC(=O)O[C@H]1[C@H](OC(=O)Nc2ccc3c(c2)OCO3)[C@@H](OC(=O)Nc2ccc3c(c2)OCO3)[C@@H](OC)O[C@@H]1CO`, the z-score was 1.21 (inactive).
The same measure, in the same setting: the value for `Cc1cc(C)c(C(O)C2C=CC3C(=O)N(c4ccccc4)C(=O)C3N2Nc2ccccc2F)c(C)c1` (stereo not given) was 2.01 (inactive); that for `CCCC1(C(=O)OC)C=C2C(=C(C)C(=O)C2C)CN1` (stereo not given) was 1.99 (inactive); that for `O=C(NCCN1CCOCC1)[C@@H]1c2ccccc2C(=O)N(Cc2ccccc2Cl)[C@H]1c1ccc(CO)cc1` was 0.199 (inactive).
Same read-out and setting: the result for `C=C(/C(=C/C[C@H](OC(C)=O)c1ccc(CO)o1)c1cnc2ccccc2c1)C(C)C` reads -0.269 (inactive); that for `CCOC(=O)C[C@H]1[C@H](OC(=O)Cc2ccc3c(c2)OCO3)[C@@H](NC(=O)c2ccc3ccccc3n2)c2cc(OCCCO)ccc2N1C(=O)c1ccc2ccccc2n1`, -1.22 (inactive).
As to `[N-]=[N+]=Nc1ccccc1C[C@]1(C(=O)NCCN2CCOCC2)COC(c2ccc(OCCCO)cc2)=N1`, the z-score is -1.84 (inactive).
Still for that read-out and setting: the value for `COc1ccc(CCNC(=O)[C@@H]2c3ccccc3C(=O)N(C3CCCCC3)[C@H]2c2ccc(CO)cc2)cc1` was 0.162 (inactive); that for `COCCOC(=O)N1C(=O)[C@@]2(c3ccccc31)[C@H](C(=O)NC[C@H](O)c1ccccc1)[C@H]1C(=O)O[C@H](c3ccccc3)[C@H](c3ccccc3)N1[C@@H]2c1ccc(O)cc1` was 0.64 (inactive).
Consider `COC(=O)[C@]1(CCS(=O)(=O)c2ccccc2)N=C(c2ccc(OCCCO)cc2)O[C@@H]1c1ccccc1N=[N+]=[N-]`, for which the z-score is 0.141 (inactive).
Consider `CC(C)C(CO)N1C(=O)[C@@H]2C3C(=O)OCCC/C=C\[C@H]3OC23C=CCN(c2ccc4ccccc4c2)C(=O)[C@@H]13` (stereo not given in full), for which the z-score is 0.267 (inactive).
On the same count and under the same terms, the result for `CN1C2C=C(CCCO)C(C3C(=O)N(C(N)=O)C(=O)C32)C1C1CC1` (stereo not given) reads 0.796 (inactive); that for `NCCCCCNC(=O)[C@@H]1C[C@@H]2C(=O)N[C@@H](CCCCN)C(=O)N2[C@@H]1c1ccc(O)cc1`, 1.95 (inactive).
For the compound `CCCCCC1=C2CNC(C)(C(=O)OC)C=C2C(C)C1=O` (stereo not given), the z-score is 2.3 (inactive).
On to `COc1ccc(CCNC(=O)[C@@]2(c3ccc([N+](=O)[O-])cc3)CC(=O)N(C3CCCCC3)[C@@H]2c2ccc(CO)cc2)cc1`, for which the z-score was -0.0229 (inactive).
For `COCCOC(=O)N1C(=O)[C@@]2(c3cc(C#CCC(C(=O)OC)C(=O)OC)ccc31)[C@H](c1ccc(OCCO)cc1)N1[C@H](c3ccccc3)[C@H](c3ccccc3)OC(=O)[C@H]1[C@@H]2C(=O)N1CCc2cc(OC)c(OC)cc2C1`, the z-score is 2.56 (inactive).
`O=C(c1ccccc1)N1C(=O)[C@]2(Cc3ccccc31)N=C(c1ccc(OCCCO)cc1)O[C@@H]2c1ccccc1`: the z-score was 0.964 (inactive).
The same measure, in the same setting: the value for `COc1ccc([Si](C)(C)[C@@H]2[C@@H](CCO)O[C@]3(C(=O)N(Cc4ccccc4)c4ccc(N5CCOC5=O)cc43)[C@H]2C)cc1` was 1.81 (inactive).
In the case of `O=C1C2C=CC(C(O)c3ccco3)N(Nc3ccccc3F)C2C(=O)N1c1ccccc1` (stereo not given), the z-score was -0.258 (inactive).
As to `CC(C)(C)OC(=O)COc1cccc(C(=O)CCN2CCOCC2)c1`, the z-score was -10.3 (active).
On to `CS(=O)(=O)CCOC(=O)C1=CC(CCCO)=CC(c2ccc(CN3CCCC3)cc2)N(Cc2sc3ccccc3c2Cl)C=C1C(=O)OCCS(C)(=O)=O` (stereo not given), for which the z-score was -2.76 (inactive).
As to `COC(=O)[C@@]1(Cc2ccc(F)cc2)[C@H]2c3cc(C(=O)N(C)C)n(CCc4ccc(OC)c(Br)c4)c3C[C@H]2CN1C(=O)c1ccccc1`, the z-score is 0.233 (inactive).
Regarding `COc1ccc([Si](C)(C)[C@@H]2[C@@H](CC(=O)N3Cc4ccccc4C[C@H]3CO)O[C@]3(C(=O)N(Cc4ccc(N5C(=O)c6cccc7cccc5c67)cc4)c4ccccc43)[C@H]2C)cc1`, the z-score is -0.551 (inactive).
